The results in this text go back to PubChem BioAssay (NCATS).

Each structure is given as a SMILES string. Results filed as inconclusive are left out. Where a call stands in place of a potency, no number is given. Active and inactive are the calls of the source. Calls come from the whole dose curve; as a rule, active = well fitted curve in the direction sought with a large enough effect; inconclusive = small, poorly fitted or top-dose-only effect, or another doubt; inactive = no such curve, though single readings can be large; an effect the other way counts as inactive or inconclusive.

The first assay in a line: qHTS of pediatric cancer cell lines to identify multiple opportunities for drug repurposing: Primary screen for U-2 OS cells (AID 1347096). Note: nearly all actives have a fitted effect of over 50% in size. The conditions noted are these: U-2 OS viability, CellTiter-Glo luminescence, 48 h; series mostly up to 46 µM. Put shortly:
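Cells (500-1,000/well) in growth media were settled 5 h at 37 degrees C, then given compounds for 48 h. Viability was read as CellTiter-Glo luminescence. Primary runs used MIPE at 11 points (0.78 nM-46 µM) and NPC at 8 points (0.59 nM-46 µM); follow-ups used 11 points.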
For orientation: In qHTS, concentration-response curves come from the screen itself.
As to `O=S(=O)(O)CCS`, the Potency entry was “inactive”.

As to `CC(C)(C)NC(=O)[C@H]1CC[C@H]2[C@@H]3CC[C@H]4NC(=O)C=C[C@]4(C)[C@H]3CC[C@]12C`, the Potency result is “inactive”.

In the case of `CCC(C)(C)c1ccc(CC(C)CN2C[C@@H](C)O[C@@H](C)C2)cc1` (some centres not stated), the Potency result is “inactive”.

Take `COc1cc2c(Nc3ccc(Br)cc3F)ncnc2cc1OCC1CCN(C)CC1`: the Potency result is “inactive”.

As for `CC(C)(Sc1cc(C(C)(C)C)c(O)c(C(C)(C)C)c1)Sc1cc(C(C)(C)C)c(O)c(C(C)(C)C)c1`, the Potency result is “inactive”.

`COc1ccc2c(c1)c(CC(=O)OCC(=O)O)c(C)n2C(=O)c1ccc(Cl)cc1`: the Potency entry was “inactive”.

In the case of `Cc1ccnc2c1NC(=O)c1cccnc1N2C1CC1`, the Potency result is “inactive”.

With `Cc1nnc(NS(=O)(=O)c2ccc(N)cc2)s1`, the Potency result was “inactive”.

With `Cc1c(-c2ccc(O)cc2)n(Cc2ccc(OCCN3CCCCCC3)cc2)c2ccc(O)cc12`, the Potency entry is “inactive”.

As for `CCC(=O)O[C@]1(C(=O)SCF)[C@H](C)C[C@H]2[C@@H]3C[C@H](F)C4=CC(=O)C=C[C@]4(C)[C@@]3(F)[C@@H](O)C[C@@]21C`, the Potency result is “inactive”.

For the compound `CC[C@H](C)C(=O)O[C@H]1C[C@@H](C)C=C2C=C[C@H](C)[C@H](CC[C@@H]3C[C@@H](O)CC(=O)O3)[C@H]21`, the Potency entry is “inactive”.

As to `C[C@@H](CN1CC(=O)NC(=O)C1)N1CC(=O)NC(=O)C1`, the Potency entry was “inactive”.

For `C[C@@H](NCCCc1cccc(C(F)(F)F)c1)c1cccc2ccccc12`, the Potency entry was “inactive”.

`CCOC(=O)[C@H](CCc1ccccc1)N[C@H]1CCc2ccccc2N(CC(=O)O)C1=O`: the Potency entry is “inactive”.

For `NC(=O)c1cccc(N)c1`, the Potency entry is “inactive”.

Regarding `Clc1ccccc1CN1CCc2sccc2C1`, the Potency entry is “inactive”.

With `CC(C)Cn1cnc2c(N)nc3ccccc3c21`, the Potency result was “inactive”.

Regarding `CC1CC2C3CCC4=CC(=O)C=C[C@]4(C)[C@@]3(F)[C@@H](O)C[C@]2(C)[C@@]1(O)C(=O)CO` (some centres not stated), the Potency entry is “inactive”.

Take `O=c1cc(O)c(Cl)c[nH]1`: the Potency entry is “inactive”.

With `COc1cnc(NS(=O)(=O)c2ccc(N)cc2)nc1`, the Potency result was “inactive”.

Consider `O=C(O)C1CCCN(CCC=C(c2ccccc2)c2ccccc2)C1` (configuration not stated), for which the Potency entry was “inactive”.

`Cc1cccc(N(C)C(=S)Oc2ccc3ccccc3c2)c1`: the Potency entry is “inactive”.

With `CN(Cc1cc(Br)cc(Br)c1N)C1CCCCC1`, the Potency result was “inactive”.

In the case of `CC(C(=O)O)c1ccc2c(c1)CC(=O)c1ccccc1S2` (configuration not stated), the Potency result is “inactive”.

For the compound `CNC1CCCN(c2c(F)cc3c(=O)c(C(=O)O)cn(C4CC4)c3c2OC)C1` (configuration not stated), the Potency result is “inactive”.

As to `CNS(=O)(=O)CCc1ccc2[nH]cc(C3CCN(C)CC3)c2c1`, the Potency result was “inactive”.

Consider `OCc1ccc(-c2nn(Cc3ccccc3)c3ccccc23)o1`, for which the Potency result is “inactive”.

As to `Nc1nc(N)c2nc(CNc3ccc(C(=O)NC(CCC(=O)O)C(=O)O)cc3)cnc2n1` (configuration not stated), the Potency result was “inactive”.

`CC(C)NCC(O)c1ccc(NS(C)(=O)=O)cc1` (configuration not stated): the Potency entry is “inactive”.

Turning to `N[C@@H](Cc1ccc(O)c(O)c1)C(=O)O`, the Potency result is “inactive”.

Regarding `CCCCS(=N)(=O)CCC(N)C(=O)O` (configuration not stated), the Potency entry is “inactive”.

As to `CCCCCCNC(=O)n1cc(F)c(=O)[nH]c1=O`, the Potency result was “inactive”.

Another assay is described as follows: qHTS of pediatric cancer cell lines to identify multiple opportunities for drug repurposing: Primary screen for Saos-2 cells (AID 1347097). Note: nearly all actives have a fitted effect of over 40% in size. Note: potency is the fitted concentration of half-maximal effect. The conditions noted are these: Saos-2 viability, CellTiter-Glo ATP luminescence, 48 h; series mostly up to 46 µM. Put shortly:
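Viability was measured as metabolically active cells after 48 hours of treatment, read by CellTiter-Glo luminescence. Compounds were tested at multiple final concentrations, giving concentration-response curves.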
As for `O=S(=O)(O)CCS`, the Potency result was “inactive”.

Take `CC(=O)Oc1ccccc1C(=O)Nc1ncc([N+](=O)[O-])s1`: the Potency was 27 µM (active).

For the compound `CC(C)(C)NC(=O)[C@H]1CC[C@H]2[C@@H]3CC[C@H]4NC(=O)C=C[C@]4(C)[C@H]3CC[C@]12C`, the Potency is 14.8 µM (active).

Regarding `COc1cc2c(Nc3ccc(Br)cc3F)ncnc2cc1OCC1CCN(C)CC1`, the Potency entry is “inactive”.

On to `CC(C)(Sc1cc(C(C)(C)C)c(O)c(C(C)(C)C)c1)Sc1cc(C(C)(C)C)c(O)c(C(C)(C)C)c1`, for which the Potency result is “inactive”.

Turning to `COc1ccc2c(c1)c(CC(=O)OCC(=O)O)c(C)n2C(=O)c1ccc(Cl)cc1`, the Potency result was “inactive”.

Turning to `Cc1ccnc2c1NC(=O)c1cccnc1N2C1CC1`, the Potency result is “inactive”.

For the compound `Cc1nnc(NS(=O)(=O)c2ccc(N)cc2)s1`, the Potency result was “inactive”.

On to `CC[C@H](C)C(=O)O[C@H]1C[C@@H](C)C=C2C=C[C@H](C)[C@H](CC[C@@H]3C[C@@H](O)CC(=O)O3)[C@H]21`, for which the Potency is 5.9 µM (active).

In the case of `C[C@@H](CN1CC(=O)NC(=O)C1)N1CC(=O)NC(=O)C1`, the Potency entry was “inactive”.

Regarding `O[C@@H](CNC[C@H](O)[C@H]1CCc2cc(F)ccc2O1)[C@@H]1CCc2cc(F)ccc2O1`, the Potency is 26.4 µM (active).

As to `NC(=O)c1cccc(N)c1`, the Potency result is “inactive”.

Take `Clc1ccccc1CN1CCc2sccc2C1`: the Potency is 1.48 µM (active).

On to `CC1CC2C3CCC4=CC(=O)C=C[C@]4(C)[C@@]3(F)[C@@H](O)C[C@]2(C)[C@@]1(O)C(=O)CO` (some centres not stated), for which the Potency entry is “inactive”.

Consider `O=c1cc(O)c(Cl)c[nH]1`, for which the Potency entry was “inactive”.

As to `COc1cnc(NS(=O)(=O)c2ccc(N)cc2)nc1`, the Potency entry was “inactive”.

As to `O=C(O)C1CCCN(CCC=C(c2ccccc2)c2ccccc2)C1` (configuration not stated), the Potency result is “inactive”.

For `CC(C(=O)O)c1ccc2c(c1)CC(=O)c1ccccc1S2` (configuration not stated), the Potency result is “inactive”.

In the case of `CNC1CCCN(c2c(F)cc3c(=O)c(C(=O)O)cn(C4CC4)c3c2OC)C1` (configuration not stated), the Potency result is “inactive”.

Turning to `CNS(=O)(=O)CCc1ccc2[nH]cc(C3CCN(C)CC3)c2c1`, the Potency entry was “inactive”.

For the compound `Nc1nc(N)c2nc(CNc3ccc(C(=O)NC(CCC(=O)O)C(=O)O)cc3)cnc2n1` (configuration not stated), the Potency entry is “inactive”.

Turning to `CC(C)NCC(O)c1ccc(NS(C)(=O)=O)cc1` (configuration not stated), the Potency result is “inactive”.

Consider `N[C@@H](Cc1ccc(O)c(O)c1)C(=O)O`, for which the Potency entry was “inactive”.

As for `CCCCS(=N)(=O)CCC(N)C(=O)O` (configuration not stated), the Potency entry is “inactive”.

Turning to `CCCCCCNC(=O)n1cc(F)c(=O)[nH]c1=O`, the Potency result is “inactive”.
